Laboratory results: PubChem BioAssay AID2314 (National Center for Advancing Translational Sciences (NCATS), 2010)
Hit rate of the full screen: of about 300,000 compounds, about 37,000 (12%) were called active. This excerpt belongs to a sample that is enriched for actives. A number with no mark means an inactive call. No stated cut-off is given here; in the data, active means max response mostly above about 13% (no sharp cut-off); inactive means mostly below about 14%.

Assay: Cycloheximide Counterscreen for Small Molecule Inhibitors of Shiga Toxin; further: read at 38.3 µM for the half of the compounds with a filed dose; 0% is about no effect
Conditions: cell reporter, cycloheximide protein synthesis inhibition counterscreen; active compounds read high

Row | Structure (SMILES) | max response
1 | O=C(Oc1cccc(O)c1)C1CCCCC1 | 1.32%
2 | COc1ccc(C(=O)NNC(=O)c2cnccn2)cc1[N+](=O)[O-] | 1.13%
3 | COc1ccccc1C(=O)N1C(CC(=O)Nc2ccccc2C)C(=O)NC2CCCCC21 (stereo unspecified) | -3.1%
4 | O=C(Cn1nc(C(F)(F)F)c2c1CCC2)NCc1ccc(F)cc1 | 0.318%
5 | CC(=O)N1CCC(N(C(=O)Nc2ccc(Cl)cc2)C(C)C)CC1 | 9.65% (active)
6 | O=C(Nc1sc2c(c1C(=O)O)CCC2)c1ccccc1F | -2.19%
7 | COCCNC(=O)NC(=O)COC(=O)C1(c2ccc(Cl)cc2)CC1 | 7.97%
8 | COc1ccc(OC)c(-c2csc(NC(=O)C3=NNC(=O)CC3)n2)c1 | 9%
9 | Cc1c(CN2CCCC(C(=O)c3cccc(Cl)c3)C2)c(=O)n(-c2ccccc2)n1C (stereo unspecified) | -3.35%
10 | CN(CC(=O)NC1CCCCC1)S(=O)(=O)c1ccc(Br)s1 | 6.95%
11 | COc1ccc(N2CC(C(=O)NCCS(=O)(=O)N3CCN(c4ccccc4)CC3)CC2=O)cc1 (stereo unspecified) | 5.23%
12 | Cc1cc(C)nc(N/N=C/c2c(CO)cnc(C)c2O)n1 | -2.74%
13 | COc1ccc(Br)cc1CN(C)CC(=O)Nc1cc([N+](=O)[O-])ccc1OC | -1.88%
14 | COc1ccc(NC(=O)NN2CCN(C)CC2)c(OC)c1 | 0.309%
15 | O=C1CCC(=O)N1c1ccc(NCCc2ccccc2F)c([N+](=O)[O-])c1 | 21.6% (active)
16 | CC(=O)Nc1ccc(C(=O)C(Cc2ccccc2)N(C)C)cc1 (stereo unspecified) | 9.54%
17 | C/C(=N/NS(=O)(=O)c1ccccc1)c1ccc(NC(=O)C(F)(F)F)cc1 | 1.13%
18 | O=C(CN(c1cc(C(F)(F)F)ccc1Cl)S(=O)(=O)c1ccccc1)NCc1cccnc1 | -4.73%
19 | COc1ccccc1NC(=O)Nc1nnc(Cc2ccc(F)cc2)s1 | -1.91%
20 | C/C(=N\NC(=O)Cc1ccccc1[N+](=O)[O-])c1cccnc1 | -0.525%
21 | O=S(=O)(N/N=C\c1cccn1-c1ccccc1)c1ccc2ccccc2c1 | -3.05%

Row | Structure (SMILES) | max response
22 | CCOc1ccc(NCCC(=O)c2ccc3c(c2)OCO3)cc1 | 14.4% (active)
23 | CC(C)Cc1cc(C(=O)NCCc2ccccc2)no1 | 53.1% (active)
24 | O=C1c2cccc(OCC(=O)N3N=C(c4cccs4)CC3c3ccc(F)cc3)c2CCN1Cc1ccccc1 (stereo unspecified) | 4.05%
25 | CCOC(=O)Cc1ncccc1C(=O)Nc1ccc(OC)cc1 | -1.69%
26 | Cc1ccccc1-c1nnn(CC(=O)c2ccc(S(=O)(=O)N3CCCC3)cc2)n1 | 0.345%
27 | COc1cccc(N(C(=O)c2ccn[nH]2)C2(C(=O)Nc3c(C)cccc3C)CCCCC2)c1 | -5.43%
28 | CCNCc1cc2cc(C)ccc2[nH]c1=O | 4.83%
29 | Clc1ccc(N/N=C/c2cccs2)nn1 | 22.2% (active)
30 | Cc1cccc(C(=O)Nc2ccc(Oc3cnccn3)cc2)c1 | 22.6% (active)
31 | COc1ccc(N2CCN(C3CC(=O)N(c4ccc5c(c4)OCCO5)C3=O)CC2)cc1 (stereo unspecified) | 1.96%
32 | CCCc1nnc(SCC(=O)Nc2ccc(C(=O)OCC)cc2)o1 | 3.14%
33 | COc1cc2c(cc1OC)CN(CC(=O)Nc1ccc(F)cc1)CC2 | -3.51%
34 | Cc1ccc(Nc2nc(N3CCOCC3)nc(N3CCOCC3)n2)cc1Cl | -3.32%
35 | N#Cc1ccc(C2N=C(c3ccccc3)NO2)cc1 (stereo unspecified) | 50.7% (active)
36 | CC1CCCN(CCCNC(=O)CN2C(=O)COc3ccc(S(=O)(=O)N4CCOCC4)cc32)C1 (stereo unspecified) | -6.25%
37 | CCCOc1ccc(Cc2c(O)nc(SC)[nH]c2=O)cc1C | 1.31%
38 | Cc1cc(C(=O)CSc2nc(N)cc(=O)[nH]2)c(C)n1CCc1ccc(Cl)cc1 | 4.99%
39 | Cc1cc(OC(=O)c2ccc(OC(C)C)cc2)c([N+](=O)[O-])c(=O)[nH]1 | 10.8%
40 | COc1cc(NC(=O)CCNC(=O)Cn2ccc3ccccc3c2=O)cc(OC)c1OC | -5.95%
41 | CC(=O)c1cccc(NC(=O)C2COc3ccccc3O2)c1 (stereo unspecified) | 23.2% (active)
42 | O=C(Nc1ccccc1F)c1ccc(Cn2cc(Br)cn2)cc1 | 27.6% (active)

Row | Structure (SMILES) | max response
43 | CC(CC(=O)N1CCN(c2ccccc2)CC1)S(=O)(=O)c1ccc2c(c1)NC(=O)CS2 (stereo unspecified) | 1.2%
44 | Cc1nnc(Sc2nc3c(c(=O)[nH]c(=O)n3C)n2Cc2ccccc2)s1 | -5.79%
45 | Cc1ccc(C)c(S(=O)(=O)N2CCCOC2CNC(=O)C(=O)NC2CCCCC2)c1 (stereo unspecified) | 7.6%
46 | COc1cc(NC(=O)COc2ccccc2Cl)ccc1NC(=O)C(C)C | 0.487%
47 | Cc1cccc(N(C)C(=O)c2cc(S(=O)(=O)N3CCCCC3)c[nH]2)c1 | -1.63%
48 | CCCCOC(=O)Nc1nccs1 | 18.8%
49 | C/C(CC(=O)Nc1ccc(Cl)cc1)=N\NC(=O)C(=O)NCCO | 7.42%
50 | CCCc1ccc(-c2csc(NC(=O)Cc3cccs3)n2)cc1 | 22.9% (active)
51 | CC(=O)Nc1cccc(-c2csc(Nc3cccc(C)n3)n2)c1 | 50.7% (active)
52 | Cc1nn(Cc2ccccc2)c(C)c1NS(=O)(=O)c1ccccc1 | 5.29%
53 | O=C(NCCOc1ccccc1)c1ccccc1 | 68.1% (active)
54 | CN(C)c1nc(-c2cccnc2)nc(-c2ccc(Cl)cc2)c1C#N | -4.98%
55 | COc1cccc(OCc2nnc3n2N=C(c2ccccc2)C(CC(=O)O)S3)c1 (stereo unspecified) | 9.69%
56 | CC1CCN(C(=O)c2ccccc2NC(=O)Cc2ccccc2)CC1 | 18.5%
57 | CCS(=O)(=O)c1ccc(O)c(NC(=O)COc2ccc(Cl)cc2)c1 | -2.47%
58 | Cc1ccc(NC(=O)CSc2sc3c(O)cc(=O)[nH]c3c2C#N)cc1C | -5.26%
59 | O=C1NC(c2cccc(Cl)c2)Nc2ccccc21 (stereo unspecified) | 16% (active)
60 | CC(=O)c1cccc(OCc2cc(C(=O)NC(C)Cc3cccnc3)no2)c1 (stereo unspecified) | 23% (active)
61 | COC(C(=O)Nc1ccc(S(=O)(=O)Nc2ccc(C)c(C)c2)cc1)c1ccccc1 (stereo unspecified) | -1.18%
